The record followed here is PubChem BioAssay (NCI).

This is part of a sample that, as a whole, favours compounds with a hit. Of some 79,000 tested, about 15% had one in any assay. Values without a mark were called inactive. Activity calls are given as the source filed them. Cut-off read from the data, not from the text of the source: active = growth inhibition above about 70%; inactive = the rest. Where a SMILES comes first, the peptide text is derived from it. The star is where a group is joined. Boc = CC(C)(C)OC(=O)*

A short description of experiment [1]: NCI Yeast Anticancer Drug Screen. Data for the rad50 strain (AID 155).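 Note: 0% = growth of vehicle-only cultures of the same strain.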 To be noted: S. cerevisiae rad50 strain growth inhibition; at 50.0 µM; active compounds read high. The procedure, abridged:
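Cells are treated with compound, grown, and their growth is then scored against vehicle-only cultures of the same repair-deficient yeast strain.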

The nature of experiment [2]: NCI Yeast Anticancer Drug Screen. Data for the mec2-1 strain (AID 157). As to conditions: S. cerevisiae mec2-1 strain, at 50.0 µM, active compounds read high. The procedure, abridged: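 Using mec2-1 yeast: add compound, measure growth, express inhibition versus vehicle-treated cultures.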
A short description of experiment [3]: NCI Yeast Anticancer Drug Screen. Data for the sgs1 mgt1 strain (AID 161).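 Note: 0% = growth of cultures given vehicle only.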 To be noted: S. cerevisiae sgs1 mgt1 strain, at 50.0 µM, active compounds read high. The procedure, abridged:
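This yeast growth screen uses a strain with defined DNA-repair lesions; compound-treated growth is compared with vehicle-treated growth.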

Experiment [4] can be described thus: NCI Yeast Anticancer Drug Screen. Data for the cln2 rad14 strain (AID 165).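 Note: 0% = growth equal to vehicle treated cultures.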 As to conditions: S. cerevisiae cln2 rad14 strain, at 50.0 µM, active compounds read high. The procedure, abridged: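 Yeast strain cln2 rad14, bearing defects in cell cycle control and DNA repair, serves as the test system; values reflect growth inhibition compared with vehicle.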
A short description of experiment [5]: NCI Yeast Anticancer Drug Screen. Data for the bub3 strain (AID 167). To be noted: S. cerevisiae bub3 mutant strain, at 50.0 µM, active compounds read high. The procedure, abridged:
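Part of a panel of yeast mutants defective in DNA damage repair or cell cycle regulation. Each strain is grown with compound, and inhibition is calculated relative to solvent-treated cultures.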

The nature of experiment [6]: NCI Yeast Anticancer Drug Screen. Data for the mlh1 rad18 strain (AID 175). To be noted: S. cerevisiae mlh1 rad18 strain growth inhibition; at 50.0 µM; active compounds read high. The procedure, abridged:
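Steps: expose repair-defective yeast to compound; measure growth; express inhibition against vehicle-treated controls.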

For `CCOC(=O)CCC(=O)N(CC)CC`, the growth inhibition was 8.7% in experiment [1]; 16.6% in experiment [2]; 16.4% in experiment [3]; 9.9% in experiment [4]; -10.9% in experiment [5]; -13% in experiment [6].
Take `Oc1ccccc1CNCc1nc2ccccc2[nH]1`: the growth inhibition in experiment [1] was -8.1%; in experiment [2], -1.7%; in experiment [3], -11.6%; in experiment [4] it was -8.7%; in experiment [5] it was -4.4%; in experiment [6], 18.6%.
Take `Nn1c(=O)[nH]c2ncn(Cc3ccccc3)c2c1=O`: the growth inhibition was 4.3% in experiment [1]; -21.9% in experiment [2]; 9.2% in experiment [3]; 16.9% in experiment [4]; -3% in experiment [5]; 3.35% in experiment [6].
As for `C=CCOC(=O)NC(Cc1ccc(O)cc1)C(=O)O` (stereo unspecified), the growth inhibition in experiment [1] is -0.05%; in experiment [2], -4.85%; in experiment [3] it was 4.5%; in experiment [4] it was 3.65%; in experiment [5], -10.8%; in experiment [6], -2.45%.
Consider `CSc1cnn(CCC#N)c(=O)n1`, for which the growth inhibition in experiment [1] is 16.4%; in experiment [2], 14.1%; in experiment [3] it was 19.9%; in experiment [4] it was 2.4%; in experiment [5], 15.7%; in experiment [6] it was 2.35%.
`CC1(CN2CCCCC2)COC(c2ccccc2)(c2ccccc2)OC1`: the growth inhibition in experiment [1] is -8.1%; in experiment [2], -8.85%; in experiment [3] it was -13.6%; in experiment [4], -36.1%; in experiment [5] it was 5.75%; in experiment [6], -0.9%.
As for `C/C=C/C(=O)N(CC)CC`, the growth inhibition in experiment [1] was 9%; in experiment [2] it was -4.25%; in experiment [3], 3.75%; in experiment [4] it was 1.65%; in experiment [5] it was -24.9%; in experiment [6], 10.8%.
`O=C(O)C(SSC(C(=O)O)(c1ccccc1)c1ccccc1)(c1ccccc1)c1ccccc1`: the growth inhibition in experiment [1] was 71.8% (active); in experiment [2], 21.5%; in experiment [3], 54.6%; in experiment [4], 36%; in experiment [5] it was 12%; in experiment [6], 38%.
`COC(=O)C(Cc1c[nH]c2ccccc12)NC(=O)C(Cc1c[nH]c2ccccc12)NC(=O)C(Cc1c[nH]c2ccccc12)NC(=O)C(Cc1c[nH]c2ccccc12)NC(=O)OC(C)(C)C` (stereo unspecified) (Boc-WWWW-OMe; configuration not given here): the growth inhibition in experiment [1] was 3.35%; in experiment [2], -4.65%; in experiment [3], -2.05%; in experiment [4], 23.4%; in experiment [5], 4.65%; in experiment [6], 6.2%.
`CCCC(=O)OCc1ccc(Cl)cc1Cl`: the growth inhibition in experiment [1] was 31.6%; in experiment [2] it was 13.3%; in experiment [3], 14.8%; in experiment [4], 7.75%; in experiment [5] it was 0%; in experiment [6], 13.9%.
Turning to `CCc1cc(C(C)(C)C)cc(C(C)(C)C)c1O`, the growth inhibition in experiment [1] is 23.6%; in experiment [2], 18.4%; in experiment [3], -5.75%; in experiment [4], 6.05%; in experiment [5], 21.4%; in experiment [6], 2.2%.
As for `CSc1nc(Cl)nc2[nH]ncc12`, the growth inhibition was 11.3% in experiment [1]; -5.4% in experiment [2]; 1.1% in experiment [3]; -17.3% in experiment [4]; 4.45% in experiment [5]; 30.9% in experiment [6].
Regarding `CC1SC2=NC3=C(c4ccccc4C3=O)C(c3ccc(F)cc3)N2C1=O` (stereo unspecified), the growth inhibition in experiment [1] is 34.4%; in experiment [2] it was 24.2%; in experiment [3], 35.8%; in experiment [4] it was 32%; in experiment [5], 47.1%; in experiment [6], 22.8%.
In the case of `Cc1nc2c(cc1C#N)C(Nc1ccc(Cl)cc1)Oc1ccc([N+](=O)[O-])cc1-2` (stereo unspecified), the growth inhibition in experiment [1] was -4.6%; in experiment [2] it was -12.3%; in experiment [3], 0.5%; in experiment [4], -32.2%; in experiment [5], -36.5%; in experiment [6] it was -7.5%.
Take `CC(C)(C)[Si](C)(C)OCC1CCC(n2cnc3c(N)ncnc32)O1` (stereo unspecified): the growth inhibition in experiment [1] was 19.7%; in experiment [2], -3.1%; in experiment [3], -6.2%; in experiment [4], -4.7%; in experiment [5], -1.95%; in experiment [6] it was 6.7%.
On to `C/C=C(\CC)C(C#N)(CCC)C(=O)OCC` (stereo unspecified), for which the growth inhibition was -10.2% in experiment [1]; -17.6% in experiment [2]; -21.2% in experiment [3]; -9% in experiment [4]; -33.1% in experiment [5]; -17.6% in experiment [6].
As for `C[N+](C)(C)CCCOC1=Nc2ccccc2O/C1=C/c1ccccc1`, the growth inhibition is -52.2% in experiment [1]; 2.1% in experiment [2]; -6.3% in experiment [3]; -27.4% in experiment [4]; -4.1% in experiment [5]; 18.5% in experiment [6].
Turning to `Clc1ccc2c(c1)C1Oc3ccc(Cl)cc3C(O2)O1`, the growth inhibition was -5.5% in experiment [1]; -24.5% in experiment [2]; 1% in experiment [3]; -14.3% in experiment [4]; -6.4% in experiment [5]; -2.3% in experiment [6].
For the compound `COc1ccc(Sc2cccc(Cl)c2)c(C(=O)O)c1`, the growth inhibition in experiment [1] was -21.8%; in experiment [2], -18.4%; in experiment [3], -27.2%; in experiment [4] it was 3.8%; in experiment [5], -0.55%; in experiment [6], 6.5%.
On to `O=S(O)CCCSSc1ccccc1`, for which the growth inhibition in experiment [1] was 38.5%; in experiment [2], 22.4%; in experiment [3], 40.1%; in experiment [4] it was 56.1%; in experiment [5] it was 40.7%; in experiment [6] it was 67.2%.
On to `C=C1C(=O)O[C@H]2[C@@H](O)[C@H](C)CCC[C@]3(C)O[C@H]3CC[C@@]3(C)O[C@@H]3C[C@@H]12`, for which the growth inhibition in experiment [1] was 19.4%; in experiment [2], 37.2%; in experiment [3], 70.5% (active); in experiment [4], 41.8%; in experiment [5], 61.1%; in experiment [6], 58.2%.
Consider `Cc1cc(Cl)c(Cl)cc1NC(=O)c1ccc(Cl)cc1Cl`, for which the growth inhibition in experiment [1] is 2.85%; in experiment [2] it was 6.9%; in experiment [3], 1.25%; in experiment [4] it was -0.95%; in experiment [5], -1.3%; in experiment [6], 17.6%.
With `OC(c1cccc(OCc2ccccc2)c1)c1ccccn1` (stereo unspecified), the growth inhibition in experiment [1] was 4.95%; in experiment [2], -6.6%; in experiment [3], 2.15%; in experiment [4], -20.9%; in experiment [5], 2.15%; in experiment [6], 2%.
As for `CN(C)c1ccc(NN=C2SC(=Nc3ccccc3)C(=Nc3ccccc3)S2)cc1`, the growth inhibition in experiment [1] is 41.5%; in experiment [2], -17.9%; in experiment [3], -10.2%; in experiment [4] it was 18.1%; in experiment [5], 25.2%; in experiment [6], 8.15%.
Regarding `CC(=O)CC(=O)NC(C)(C)CC(C)(C)C`, the growth inhibition in experiment [1] is -16.4%; in experiment [2] it was -41.9%; in experiment [3], -31.8%; in experiment [4], 10.8%; in experiment [5], -34.8%; in experiment [6], -9.55%.
As to `CCOC(=O)c1ccc(CSc2ccccc2C(=O)OCC)cc1`, the growth inhibition was -10.3% in experiment [1]; -13.1% in experiment [2]; 9.95% in experiment [3]; -60.1% in experiment [4]; -17.1% in experiment [5]; -43.2% in experiment [6].
Take `C=C[C@]1(C)C[C@@H](OC(=O)CO)[C@@]2(C)[C@H](C)CC[C@]3(CCC(=O)[C@H]32)[C@@H](C)[C@@H]1O`: the growth inhibition in experiment [1] was -28.6%; in experiment [2], -23.3%; in experiment [3], 14.3%; in experiment [4], 30.2%; in experiment [5], -49.4%; in experiment [6] it was -2.15%.
For `COc1ccc2[nH]c3c(c2c1)-c1ncncc1CC3`, the growth inhibition in experiment [1] is 37.4%; in experiment [2], -9.65%; in experiment [3], -3.7%; in experiment [4], 6.1%; in experiment [5], 40.4%; in experiment [6] it was 24.4%.
Regarding `O=C(O)c1ccccc1N1C(=O)c2ccccc2C1=O`, the growth inhibition is 4.95% in experiment [1]; -33.2% in experiment [2]; -4.1% in experiment [3]; 8.2% in experiment [4]; 11.2% in experiment [5]; -1.55% in experiment [6].
For the compound `N#Cc1nc(-c2ccco2)oc1N`, the growth inhibition is -20.8% in experiment [1]; 1.85% in experiment [2]; -23.2% in experiment [3]; 3% in experiment [4]; -10.2% in experiment [5]; -5.8% in experiment [6].
`CC(=O)c1ccc(OC(=O)Nc2ccc(Cl)cc2)cc1`: the growth inhibition is 4.8% in experiment [1]; 10.1% in experiment [2]; 23.9% in experiment [3]; -2.3% in experiment [4]; 29.6% in experiment [5]; 12.9% in experiment [6].
For `COc1ccc(CCNc2ncc([N+](=O)[O-])cc2N)cc1OC`, the growth inhibition in experiment [1] is 5.15%; in experiment [2], -8.75%; in experiment [3] it was -10.8%; in experiment [4], -20.9%; in experiment [5], 6.25%; in experiment [6] it was 2.75%.
For the compound `O=C(Nc1cccc2c1C(=O)c1c(NC(=O)c3ccccc3)ccc(Nc3cccc4c3C(=O)c3ccccc3C4=O)c1C2=O)c1ccccc1`, the growth inhibition in experiment [1] was 8.05%; in experiment [2] it was -2.65%; in experiment [3] it was 0.9%; in experiment [4], 10%; in experiment [5], 9.05%; in experiment [6], 3.45%.
Consider `CC(C)CC1CC(=O)NC1C(=O)O` (stereo unspecified), for which the growth inhibition in experiment [1] was -14.2%; in experiment [2], 0.35%; in experiment [3], -13.2%; in experiment [4] it was -26.1%; in experiment [5], -0.85%; in experiment [6], -28.9%.
For the compound `CCOC(=O)c1cn(C)c2c1C(=O)C(C(=O)OCC)CCN2C(=O)OCC` (stereo unspecified), the growth inhibition in experiment [1] was -1.5%; in experiment [2], 9.15%; in experiment [3], -11.8%; in experiment [4] it was 8.95%; in experiment [5], 1%; in experiment [6], -19.6%.
For the compound `NC1CCCCC1N.O=S(=O)([O-])CCCNC1CCCCC1.O=S(=O)([O-])CCCNC1CCCCC1.[Pt+4]`, the growth inhibition is -6.3% in experiment [1]; -8.15% in experiment [2]; -15.7% in experiment [3]; -23.6% in experiment [4]; -21.1% in experiment [5]; 15.9% in experiment [6].
